Gli-Sufu block = Gli-Sufu pathway antagonism; Sufu-KO-LIGHT fibroblasts, Gli luciferase reporter luminescence; inhibition, % at 5 µM; actives 0.74% (n = 340,000); AID 588413;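 active = inhibition above about 55%, limit read from the data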;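 note: 0% = DMSO-treated cells and 100% = wells with medium but no cells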
Beta cell apopt = beta cell apoptosis inhibition | protection from apoptosis, % (no concentration beside the values) | actives 0.8% (n = 300,000) | INS-1E cytokine-induced death, ATP luminescence, 48 h; percent of positive-control rescue, neutral wells zero;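 active = Every replicate reaches about 75%, or at least half do and their mean reaches it too, limit read from the data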;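 note: 0% = cytokine-treated negative control wells and 100% = positive control rescue; higher means more ATP so stronger rescue from cytokine killing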
Shn3 3UTR inh = inhibitors of Schnurri-3 3'UTR reporter in osteoblasts. Clone20 osteoblast Shn3 3'UTR firefly luciferase, 24 h. inhibition, % at 12.5 µM. actives 0.52% (n = 360,000);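 active = mean inhibition of at least 75% with every replicate also reaching 75%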;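 note: 0% = median of neutral control wells and 100% = pilot-screen positive control compound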
Mdm2-MdmX inh = disrupts the human Mdm2-MdmX interaction; actives 3% (n = 330,000); SaOS-2 split-luciferase Mdm2/MdmX complementation, luminescence; inhibition, % at 8 µM;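 active = inhibition of at least 50% at 8 µM in the primary screen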
CSC inhib = cancer stem cell inhibition | actives 1.1% (n = 300,000) | cancer stem cell-like cells viability, luminescence | inhibition, % at 7.5 µM; in the data active = inhibition above about 75%; tested in HMLE shEcad cells
PAX8 reporter = inhibitors of PAX8 transcriptional activity in RMG-I cells; RMG-I TPO-luciferase reporter, SteadyGlo, 24 h; inhibition, % at 12.6 µM; actives 1.2% (n = 360,000); AID 652154;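 active = mean replicate inhibition at least 60% with every replicate also reaching 60%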;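 note: luciferase light reporting Pax8 driven TPO promoter activity; plate controls were median of neutral control wells for no effect and mitoxantrone controls for full effect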
Mdm2 MdmX conf = confirmation of human Mdm2/MdmX interaction inhibitors; inhibition, % at 8 µM; AID 489028; shares compounds with Mdm2-MdmX inh; actives 55% (n = 10,000); Mdm2-MdmX binding, luminescent assay; in the data active = inhibition above about 40%
FLuc counter = inhibits full-length luciferase, flagging false Mdm2/MdmX hits; shares compounds with Mdm2-MdmX inh; SaOS-2 full-length luciferase counterscreen, luminescence; inhibition, % at 8 µM; actives 77% (n = 6,200); AID 504607;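 active = mean inhibition at 8 µM reaching about 37%, which flags the compound as non-specific, limit read from the data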;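 note: p53-null SaOS-2 cells with luciferase driven by a doxycycline-inducible promoter; compound on cells about two nights before reading with doxycycline added after day one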
* hit, by the source's call. An excerpt weighted towards active compounds, which were near 4% of everything screened.

`CCSc1nnc(-c2ccncc2)o1` gave Gli-Sufu block -2.5, Beta cell apopt -7.4, Shn3 3UTR inh -11.3, Mdm2-MdmX inh 18.9, CSC inhib -7.0 and PAX8 reporter -13.3.
Screening CC1CCN(c2ccc(-c3cccc(NC(=O)C(F)(F)F)c3)nn2)CC1 returned Gli-Sufu block 43.6, Beta cell apopt 25.8, Shn3 3UTR inh 82.9, Mdm2-MdmX inh 72.9*, CSC inhib 25.3, PAX8 reporter 94.1*, Mdm2 MdmX conf 68.8* and FLuc counter 36.1*.
Screening O=C(O)c1ccc(N/N=C/C=C/c2ccccc2[N+](=O)[O-])cc1 returned Gli-Sufu block -20.7, Beta cell apopt -3.3, Shn3 3UTR inh -63.6, Mdm2-MdmX inh -19.9, CSC inhib 4.8 and PAX8 reporter -150.7.
Screening Clc1ccccc1/C=C/c1nc(-c2ccccn2)no1 returned Gli-Sufu block 5.1, Beta cell apopt 3.8, Mdm2-MdmX inh 66.4*, CSC inhib 15.0, PAX8 reporter 44.7, Mdm2 MdmX conf 54.4* and FLuc counter 94.5*.
Screening Cc1ccc(S(=O)(=O)CCC(=O)Nc2nc(-c3cccnc3)cs2)cc1 returned Gli-Sufu block 20.6, Beta cell apopt -20.6, Shn3 3UTR inh 17.1, Mdm2-MdmX inh 58.5*, CSC inhib -5.3, PAX8 reporter -1.5, Mdm2 MdmX conf 35.8 and FLuc counter 66.3*.
Screening Cc1ccccc1-c1ccc([C@H]2[C@@H](CO)N3CCCCN(C(=O)Nc4cccc(F)c4)C[C@@H]23)cc1 returned PAX8 reporter 23.4.
COC(=O)C[C@@H]1C[C@H]2c3cc(NC(=O)Nc4ccccc4)ccc3O[C@H]2[C@@H](CO)O1 was read as PAX8 reporter -15.2.
For C[C@H]1CN([C@@H](C)CO)C(=O)Cc2cc(NC(=O)Nc3ccc(C(F)(F)F)cc3)ccc2O[C@H]1CN(C)S(=O)(=O)c1ccc(F)cc1 the results were PAX8 reporter 39.6.
OC[C@@H]1[C@H](c2ccc(/C=C/c3ccccc3)cc2)[C@@H]2CN(Cc3ccncc3)CCCCN12 was read as PAX8 reporter -161.5.
Cc1cccnc1NC(=O)c1cc2c(=O)oc3ccccc3c2s1 was read as Gli-Sufu block -8.2, Beta cell apopt -4.7, Shn3 3UTR inh -7.9, Mdm2-MdmX inh 18.1, CSC inhib 2.0 and PAX8 reporter 7.3.
`C[C@H](CO)N1C[C@H](C)[C@H](CN(C)Cc2ccccc2)Oc2c(NS(C)(=O)=O)cccc2C1=O` gave PAX8 reporter -3.1.
`CCCC#Cc1ccc([C@@H]2[C@@H](CO)N(S(=O)(=O)c3cccc(F)c3)[C@H]2C#N)cc1` gave PAX8 reporter 50.8.
Screening O=C(NC1c2ccccc2-c2ccccc21)N1CCOCC1 returned Gli-Sufu block 4.8, Beta cell apopt 0.4, Shn3 3UTR inh -7.3, Mdm2-MdmX inh 50.1*, CSC inhib -7.9 and Mdm2 MdmX conf 15.1.
Screening Cc1ccc(S(=O)(=O)Nc2ccc3c(c2)CC(=O)N([C@H](C)CO)C[C@@H](C)[C@H](CN(C)C(=O)Nc2cccc4ccccc24)O3)cc1 returned PAX8 reporter 6.7.
`C[C@@H]1CCCCO[C@H](CN(C)S(=O)(=O)c2ccc(Cl)cc2)[C@H](C)CN([C@H](C)CO)C(=O)c2cc(NS(=O)(=O)c3ccc(F)cc3)ccc2O1` gave PAX8 reporter 48.3.
C[C@]12CCC3C(CC[C@H]4CCCC[C@]34C)C1CC[C@@]2(O)CNCCO (stereo partly specified) was read as Gli-Sufu block 9.7, Beta cell apopt 2.5, Shn3 3UTR inh 11.6, Mdm2-MdmX inh 98.0*, CSC inhib 5.8, PAX8 reporter 1.0, Mdm2 MdmX conf 79.3* and FLuc counter 41.7*.
`COc1cc2ccccc2cc1C(=O)N/N=C/c1ccc2c(c1)OCO2` gave Gli-Sufu block 1.5, Beta cell apopt 4.5, Shn3 3UTR inh 1.6, Mdm2-MdmX inh 50.9*, CSC inhib 55.0, PAX8 reporter 19.2, Mdm2 MdmX conf 70.5* and FLuc counter 53.4*.
O=C(Nc1ccncc1)Nc1ccc(F)cc1F was read as Gli-Sufu block 13.5, Beta cell apopt 4.3, Shn3 3UTR inh 33.8, Mdm2-MdmX inh -5.8 and CSC inhib 1.4.
`CCOc1ccc(C2Nc3ccc4ccccc4c3-c3c2c(=O)oc2ccccc32)cc1` (stereo unspecified) gave Gli-Sufu block 2.2, Beta cell apopt 48.4, Shn3 3UTR inh 10.4, Mdm2-MdmX inh 68.5*, CSC inhib 28.1 and Mdm2 MdmX conf 7.2.
For COc1ccc(Cn2c(=O)[nH]c3cc(C(=O)NCc4ccc5c(c4)OCO5)ccc3c2=O)cc1 the results were Gli-Sufu block 4.8, Beta cell apopt 5.0, Shn3 3UTR inh 33.1, Mdm2-MdmX inh 65.0*, CSC inhib -0.3, PAX8 reporter 10.3 and Mdm2 MdmX conf 29.4.
CCOC(=O)c1c(NC(=O)c2cc(C)on2)c2cc([N+](=O)[O-])ccc2n1C was read as Gli-Sufu block -1.6, Beta cell apopt 26.6, Mdm2-MdmX inh 85.3*, CSC inhib 13.7 and Mdm2 MdmX conf 5.8.
Screening CCCCCCc1cc2cc(C(=O)OCC)c(=O)oc2cc1O returned Gli-Sufu block 17.4, Beta cell apopt 1.9, Shn3 3UTR inh 24.6, Mdm2-MdmX inh 63.6*, CSC inhib 32.5, PAX8 reporter 16.8 and Mdm2 MdmX conf 10.8.
Screening CC(=O)Nc1nc2ccccc2n1Cc1ccccc1Cl returned Gli-Sufu block -19.9, Beta cell apopt -7.3, Shn3 3UTR inh 5.8, Mdm2-MdmX inh 66.7*, CSC inhib 33.3, PAX8 reporter 36.4, Mdm2 MdmX conf 59.5* and FLuc counter 66.7*.
`Cc1ccc(S(=O)(=O)N(C)C[C@H]2Oc3c(NC(=O)Nc4cccc5ccccc45)cccc3C(=O)N([C@@H](C)CO)C[C@@H]2C)cc1` gave Gli-Sufu block 11.1, Shn3 3UTR inh 2.3, Mdm2-MdmX inh 59.6*, PAX8 reporter 102.7*, Mdm2 MdmX conf 37.4 and FLuc counter 46.6*.
`CCN1CCN(Cc2ccc(NC(=O)c3ccc(C)c(NC(=O)c4cc(-c5ccc(Br)cc5)n[nH]4)c3)cc2C(F)(F)F)CC1` gave Gli-Sufu block 34.0, Beta cell apopt -1.4, Shn3 3UTR inh 11.6, Mdm2-MdmX inh 98.6*, CSC inhib inconclusive, PAX8 reporter -1.9, Mdm2 MdmX conf 34.9 and FLuc counter 41.0*.
COc1ccc(S(=O)(=O)Nc2ccc3c(c2)C(=O)N([C@H](C)CO)C[C@@H](C)[C@H](CN(C)S(=O)(=O)c2ccc(OC)cc2)OCCCC[C@@H](C)O3)cc1 was read as PAX8 reporter 35.6.

Screening data from PubChem BioAssay.
